From PubChem BioAssay (NCI)
Compounds without any hit were thinned out: in the full panel of roughly 83,000, 20% have a hit.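 48-hour exposure, single concentration, 96-well plates; percent growth endpoint where 0 means no net growth. Active: below 10.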 Calls of active or inactive are those of the source.

How the values were obtained:
Assay in all cases: NCI-60 one-dose screen, 48 h (100 = growth as untreated, 0 = no growth, -100 = all killed)
Details in all cases: 10 µM unless noted
HCT-15 colon = tested on: HCT-15 colon
HT29 colon = tested on: HT29 colon
SNB-75 CNS = tested on: SNB-75 CNS
SNB-19 CNS = tested on: SNB-19 CNS
U251 CNS = tested on: U251 CNS
PC-3 prostate = tested on: PC-3 prostate
SK-MEL-5 melanoma = tested on: SK-MEL-5 melanoma
UACC-62 melanoma = tested on: UACC-62 melanoma
LOX IMVI melanoma = tested on: LOX IMVI melanoma
SK-MEL-28 melanoma = tested on: SK-MEL-28 melanoma

Measured: growth

C#Cc1cccc(NC(=O)Nc2cccc(N=C=S)c2)c1
inactive: HCT-15 colon 105% [8.25 µM] | HT29 colon 113% [8.25 µM] | SNB-75 CNS 89.3% [8.25 µM] | SNB-19 CNS 96.6% [8.25 µM] | U251 CNS 96.9% [8.25 µM] | PC-3 prostate 94.6% [8.25 µM] | SK-MEL-5 melanoma 95.7% [8.25 µM] | UACC-62 melanoma 89.4% [8.25 µM] | LOX IMVI melanoma 102% [8.25 µM]

S=c1[nH]cccc1-c1nnc2n1Nc1nc3ccc(Cl)cc3cc1CS2
inactive: HCT-15 colon 96.9% | HT29 colon 110% | SNB-75 CNS 91.4% | SNB-19 CNS 96.8% | U251 CNS 105% | PC-3 prostate 97.7% | SK-MEL-5 melanoma 98% | UACC-62 melanoma 87.3% | LOX IMVI melanoma 98%

FC(F)(F)Oc1cccc(-c2cc(NCCCCCCNc3cc(-c4cccc(OC(F)(F)F)c4)nc4ccc(N5CCCC5)cc34)c3cc(N4CCCC4)ccc3n2)c1
active: HCT-15 colon -57.5% | HT29 colon -27.7% | SNB-75 CNS -4.49% | SNB-19 CNS -68.3% | U251 CNS -90.2% | PC-3 prostate -22.2% | SK-MEL-5 melanoma -62.4% | UACC-62 melanoma -92.1% | LOX IMVI melanoma -71.1%

O=C(Nc1ccc2ncnc(Nc3ccc(Oc4cccc(F)c4)c(Cl)c3)c2c1)c1ccc(CN2CCOCC2)cc1
active: SK-MEL-5 melanoma 4.82% | LOX IMVI melanoma 8.89%
inactive: HCT-15 colon 11.2% | HT29 colon 20.9% | SNB-75 CNS 55.8% | SNB-19 CNS 50.8% | U251 CNS 36.5% | PC-3 prostate 14.6% | UACC-62 melanoma 53.5%

CN1CCN(c2ccc3nc(-c4cc(C(C)(C)C)c(O)c(C(C)(C)C)c4)[nH]c3c2)CC1
inactive: SNB-75 CNS 58.8% | SNB-19 CNS 73.6% | U251 CNS 16.5% | PC-3 prostate 58.7% | SK-MEL-5 melanoma 74.9% | UACC-62 melanoma 63.5% | SK-MEL-28 melanoma 57%
active: HCT-15 colon -35.3% | HT29 colon 6.14% | LOX IMVI melanoma -37.3%

Cc1cccc(C)c1-c1cc(Cc2ccc(Cl)cc2)c(=O)[nH]n1
inactive: HCT-15 colon 107% | HT29 colon 105% | SNB-75 CNS 90.5% | SNB-19 CNS 80.9% | U251 CNS 101% | PC-3 prostate 97.2% | SK-MEL-5 melanoma 98.8% | UACC-62 melanoma 93.7% | LOX IMVI melanoma 93.4%

C=C1C(=O)O[C@H]2[C@H]1CC/C(COC(=O)/C=C/c1c[nH]c3ccccc13)=C\CC[C@@]1(C)O[C@@H]21
active: HCT-15 colon -64.6% | HT29 colon -83.6% | SNB-75 CNS -53.7% | SNB-19 CNS -68.8% | U251 CNS -98.1% | PC-3 prostate -73.4% | SK-MEL-5 melanoma -98.4% | UACC-62 melanoma -71.9% | LOX IMVI melanoma -97.3%

N/C(=N\N=C\c1cc2ccccc2s1)N/N=C/c1cc2ccccc2s1
inactive: HCT-15 colon 105% | HT29 colon 108% | SNB-75 CNS 95.5% | SNB-19 CNS 97% | U251 CNS 113% | PC-3 prostate 97.4% | SK-MEL-5 melanoma 98% | UACC-62 melanoma 95.3% | LOX IMVI melanoma 100%

COc1ccc(-c2nc3sccn3c2/C=C/C(=O)c2cc(OC)c(OC)c(OC)c2)cc1
inactive: HCT-15 colon 40.2% | HT29 colon 46.9% | SNB-75 CNS 37.2% | SNB-19 CNS 59.9% | U251 CNS 43.1% | PC-3 prostate 32.2% | UACC-62 melanoma 46.6% | LOX IMVI melanoma 41.4% | SK-MEL-28 melanoma 84.2%
active: SK-MEL-5 melanoma -10.9%

COc1ccc(-c2nc(N/N=C/c3c[nH]c4ccccc34)nc(N3CCOCC3)c2C#N)cc1
inactive: HCT-15 colon 44.1% | HT29 colon 51.4% | SNB-75 CNS 61.6% | SNB-19 CNS 109% | U251 CNS 58.7% | PC-3 prostate 74.3% | SK-MEL-5 melanoma 101% | UACC-62 melanoma 106% | LOX IMVI melanoma 102% | SK-MEL-28 melanoma 41.3%

CCN1C(=O)/C(=c2\sc3n(c2=O)NC2C(N=3)N(CC)C(=O)N2CC)c2ccccc21 (stereo not drawn)
active: SNB-75 CNS 7.11%
inactive: HCT-15 colon 33.7% | HT29 colon 12.9% | SNB-19 CNS 50.8% | U251 CNS 33.4% | PC-3 prostate 29.6% | SK-MEL-5 melanoma 30.9% | UACC-62 melanoma 43.9% | LOX IMVI melanoma 55.4% | SK-MEL-28 melanoma 55.5%

O=C(N/N=C/c1ccc(O)c(O)c1)c1sc2ccccc2c1Cl
inactive: HCT-15 colon 33.9% | HT29 colon 105% | SNB-75 CNS 83.2% | SNB-19 CNS 59.4% | U251 CNS 59.2% | PC-3 prostate 66.6% | SK-MEL-5 melanoma 81.8% | UACC-62 melanoma 73.8% | LOX IMVI melanoma 68.7% | SK-MEL-28 melanoma 56.8%

CC1=CC[C@@H]2CC[C@]3(C)[C@H](CC[C@@H]4[C@@]5(C)CCCNC(C)(C)[C@@H]5CC[C@]43C)[C@H]2[C@@H]1C
inactive: SNB-75 CNS 76.5% | SNB-19 CNS 18.1% | PC-3 prostate 27.7% | SK-MEL-5 melanoma 89.9% | UACC-62 melanoma 92.4% | SK-MEL-28 melanoma 63.7%
active: HCT-15 colon -57.8% | HT29 colon -55.2% | U251 CNS -90.8% | LOX IMVI melanoma -100%

O=C(O)/C=C\C(=O)N1C/C(=C\c2ccccc2Cl)C(=O)/C(=C/c2ccccc2Cl)C1
inactive: PC-3 prostate 16.7%
active: HCT-15 colon -48.8% | HT29 colon -78.1% | SNB-75 CNS -10.3% | SNB-19 CNS -52.7% | U251 CNS -75.2% | SK-MEL-5 melanoma -54.1% | UACC-62 melanoma -60.3% | LOX IMVI melanoma -69.3% | SK-MEL-28 melanoma -39.6%

C1=C2CNCC3=Cc4ccc5ccccc5c4OC23Oc2c1ccc1ccccc21
inactive: HCT-15 colon 21.7% | HT29 colon 19.1% | SNB-75 CNS 34.5% | SNB-19 CNS 59.6% | U251 CNS 38.9% | PC-3 prostate 39.1% | SK-MEL-5 melanoma 35.6% | UACC-62 melanoma 25.6% | LOX IMVI melanoma 18.9% | SK-MEL-28 melanoma 46.7%

COc1cnccc1-c1nc2ccc3[nH]ncc3c2c2c1CCCC2
inactive: HCT-15 colon 46.1% | HT29 colon 51.8% | SNB-75 CNS 24.1% | SNB-19 CNS 85.3% | U251 CNS 83.9% | PC-3 prostate 68.2% | SK-MEL-5 melanoma 54.1% | UACC-62 melanoma 38.1% | LOX IMVI melanoma 31.7% | SK-MEL-28 melanoma 58.6%

CNC(=O)NCC1OC(n2cnc3c(NC(=O)Nc4ccccc4)ncnc32)C(O[Si](C)(C)C(C)(C)C)C1O[Si](C)(C)C(C)(C)C (stereo not drawn)
inactive: HCT-15 colon 21.3% | SNB-75 CNS 45.8% | SNB-19 CNS 76.1% | U251 CNS 17.2% | SK-MEL-5 melanoma 48.2% | UACC-62 melanoma 41.9% | LOX IMVI melanoma 13.3% | SK-MEL-28 melanoma 60%
active: HT29 colon -67.7% | PC-3 prostate 7.78%

CC(C)CN(C(=O)c1ccc(Cl)cc1)c1c(N)n(CC(C)C)c(=O)[nH]c1=O
inactive: HCT-15 colon 111% | HT29 colon 111% | SNB-75 CNS 88.4% | SNB-19 CNS 96.6% | U251 CNS 98.8% | PC-3 prostate 89.8% | SK-MEL-5 melanoma 37.6% | UACC-62 melanoma 88.7% | LOX IMVI melanoma 102% | SK-MEL-28 melanoma 107%

O=C(CN1CCOCC1)Nc1ccc2ncnc(Nc3ccc(Oc4cccc(C(F)(F)F)c4)c(Cl)c3)c2c1
inactive: HCT-15 colon 52.2% | HT29 colon 54% | SNB-75 CNS 73.7% | SNB-19 CNS 61.9% | U251 CNS 62.4% | PC-3 prostate 44.5% | SK-MEL-5 melanoma 58.9% | UACC-62 melanoma 71% | LOX IMVI melanoma 43.8% | SK-MEL-28 melanoma 77.1%

COc1cc(OC)c(/C=C/C(=O)c2ccc(Nc3ncnc4ccccc34)cc2)c(OC)c1
inactive: SNB-19 CNS 12.9% | PC-3 prostate 12%
active: HCT-15 colon 9.75% | HT29 colon -62.4% | SNB-75 CNS -38.9% | U251 CNS -9.02% | SK-MEL-5 melanoma -42.4% | UACC-62 melanoma -50% | LOX IMVI melanoma 3.48% | SK-MEL-28 melanoma -26.4%

COc1ccc(-c2nc(SC)nc(N3CCOCC3)c2C#N)cc1
inactive: HCT-15 colon 93.9% | HT29 colon 92.3% | SNB-75 CNS 60.5% | SNB-19 CNS 96.7% | U251 CNS 91.1% | PC-3 prostate 81.1% | SK-MEL-5 melanoma 98.4% | UACC-62 melanoma 83.5% | LOX IMVI melanoma 96.1% | SK-MEL-28 melanoma 106%

CC(c1ccccc1)n1ccnc1CO (stereo not drawn)
inactive: HCT-15 colon 107% | HT29 colon 119% | SNB-75 CNS 92.4% | SNB-19 CNS 98.5% | U251 CNS 98.9% | PC-3 prostate 94.7% | SK-MEL-5 melanoma 93.4% | UACC-62 melanoma 104% | LOX IMVI melanoma 96.3% | SK-MEL-28 melanoma 94.5%

COc1cc(-c2nc3occn3c2-c2ccnc(NCCNS(=O)(=O)c3ccc(Cl)cc3)n2)ccc1F
inactive: HCT-15 colon 74.7% | HT29 colon 53.1% | SNB-75 CNS 69.1% | SNB-19 CNS 91.6% | U251 CNS 90% | PC-3 prostate 56.4% | SK-MEL-5 melanoma 66.1% | UACC-62 melanoma 57.1% | LOX IMVI melanoma 81.9% | SK-MEL-28 melanoma 102%

Cc1n[nH]c(C)c1-c1c(C)n[nH]c1C
inactive: SNB-75 CNS 35.2% | SNB-19 CNS 28.3% | PC-3 prostate 17.8% | SK-MEL-28 melanoma 11.9%
active: HCT-15 colon -13.6% | HT29 colon 7.37% | U251 CNS 1.27% | SK-MEL-5 melanoma 0.89% | UACC-62 melanoma 7.89% | LOX IMVI melanoma -64.3%

COc1cc2nc(-c3ccc(-c4nn[nH]n4)cc3)[nH]c(=O)c2cc1OC
inactive: HCT-15 colon 106% | HT29 colon 110% | SNB-75 CNS 106% | SNB-19 CNS 94.3% | U251 CNS 105% | PC-3 prostate 131% | SK-MEL-5 melanoma 102% | UACC-62 melanoma 105% | LOX IMVI melanoma 97.3% | SK-MEL-28 melanoma 128%

N#Cc1c(NC(=O)c2cccc(Br)c2)sc2c1CCCC2
inactive: HCT-15 colon 45.8% | HT29 colon 59.5% | SNB-75 CNS 84.4% | SNB-19 CNS 81.1% | U251 CNS 88.2% | PC-3 prostate 90.9% | SK-MEL-5 melanoma 89.8% | UACC-62 melanoma 71.7% | LOX IMVI melanoma 80% | SK-MEL-28 melanoma 86.3%

COc1ccc(/C=C/C(=O)c2ccc(OC)c(OC)c2)cc1O
inactive: HCT-15 colon 56.5% | HT29 colon 63.8% | SNB-75 CNS 86.1% | SNB-19 CNS 82.1% | U251 CNS 25.4% | PC-3 prostate 82.4% | SK-MEL-5 melanoma 77.2% | UACC-62 melanoma 87.1% | LOX IMVI melanoma 65.5% | SK-MEL-28 melanoma 101%
